This is an account of results in PubChem BioAssay (Tox21).

Values joined by “and” are separate entries in the source; they are usually repeats but may differ in a detail not shown here. Equal values may be shown once. Records with an inconclusive call do not appear. A call without a number means that no potency is given here. A structure can be active in one record and inactive in another. Active and inactive are the calls of the source. The call rests on the fitted dose curve; in most records, active means well fitted activation curve with a large enough effect in the repeat runs; inconclusive means weak or mixed curves; inactive means flat fitted curve, though single readings scatter.
Potency means the concentration at half of the fitted maximal effect.

A short description of the test: A CellTox Green Cytotoxicity Assay to monitor cytotoxicity in HepG2 cells - 32 hour (AID 1224883). Further: nearly all actives have a fitted effect of over 50% in size. Particulars: CellTox Green fluorescence; series mostly up to 76.8 µM. An excerpt: National Center for Advancing Translational Sciences [NCATS]
NIH Chemical Genomics Center [NCGC]
U.S. Environmental Protection Agency [EPA]
National Institutes of Environmental Health Sciences [NIEHS]
National Toxicology Program [NTP]
Cell-based models are critical for drug discovery. Determining the natural cytotoxic effects resulting from test compounds is an essential research activity. A CellTox Green Cytotoxicity Assay to monitor cytotoxicity in real time of continues cell culture during 40 hours of the compound treatment was used to screen Tox21 10K library compounds in HepG2 cells. CellTox Green Cytotoxicity Assay is a nonlytic, homogeneous, biofluorescent method to measure cytotoxicity in cell culture after experimental manipulation. The assay system uses a proprietary asymmetric cyanine dye that is excluded from viable cells but preferentially stains the dead cell's DNA. […] Viable cells produce no appreciable increases in fluorescence. Therefore, the fluorescence signal produced by the binding interaction with dead cell DNA is proportional to cytotoxicity.
The mixture of HepG2 cell suspension and reagents were dispensed at 600cells/6 ul/well in 1536-well tissue culture treated black solid bottom plates using a Multidrop dispenser. After the assay plates were incubated at a 37 C/5% CO2 incubator for 5 hours, 23 nL of compounds dissolved in DMSO, positive and negative controls was transferred to the assay plate by a pintool work station. The plates were incubated at 37 C for 40 hours. The fluorescence intensity were measured at 0h, 8h, 16h, 24h, 32h and 40h time points using ViewLux plate reader during compound treatment.
In the case of `CCC(C)(C)c1ccc(O)cc1`, the Potency was 44.1 µM (active) and 38.9 µM (active) and 21.3 µM (active).

`Nc1ccc(Cl)c(Cl)c1`: the Potency entry was “inactive”.

`NNC(=S)NN`: the Potency entry was “inactive”. As to `N#Cc1cc(Br)c(O)c(Br)c1`, the Potency result is “inactive”. The entry for `c1nc[nH]n1` is “inactive”; for `O=C(O)CC[N+](=O)[O-]` it is “inactive”; for `Cc1cc(C)cc(C)c1` it is “inactive”. Under `Oc1c(Cl)c(Cl)c(Cl)c(Cl)c1Cl` stands “inactive”; under `CCCCCCCCCCCOC(=O)c1ccccc1C(=O)OCCCCCCCCCCC`, “inactive”.

For `CCN(CC)C(=O)SCc1ccc(Cl)cc1`, the Potency entry was “inactive”. Under `C=CCc1ccc(OC)cc1` stands “inactive”; under `Brc1ccc(Oc2cc(Br)c(Br)cc2Br)c(Br)c1`, “inactive”; under `CCCCCCCCOC(=O)c1ccccc1C(=O)OCCCCCCCC`, “inactive”. The figure for `Cc1ccc(OP(=O)(Oc2ccc(C)cc2)Oc2ccc(C)cc2)cc1` is 4.89 µM (active) and inactive; for `CN(C)c1ccc(C(=O)c2ccc(N(C)C)cc2)cc1` it is 12.2 µM (active). Regarding `NCc1cccnc1`, the Potency result was “inactive”.

Consider `CC(C)(C)c1ccccc1O`, for which the Potency is 49.5 µM (active).

Regarding `Nc1ccc(-c2ccccc2)cc1`, the Potency result was “inactive”. For `CCC(C)c1cc([N+](=O)[O-])cc([N+](=O)[O-])c1O` (stereo not given), the Potency entry was “inactive”. The entry for `c1cc(OCC2CO2)ccc1Cc1ccc(OCC2CO2)cc1` (stereo not given) is “inactive”; for `ClC1C(Cl)C(Cl)C(Cl)C(Cl)C1Cl` (stereo not given) it is “inactive and 43.6 µM (active)”. `CCc1cccc(CC)c1N(COC)C(=O)CCl`: the Potency result was “inactive”.

Take `O=C(CCl)c1ccccc1`: the Potency entry is “inactive”.

For `C=CCN(CC=C)C(=O)C(Cl)Cl`, the Potency result was “inactive”. On to `CC(C)(c1cc(Cl)c(O)c(Cl)c1)c1cc(Cl)c(O)c(Cl)c1`, for which the Potency entry was “inactive”. Consider `CCCCN(CCCC)N=O`, for which the Potency result is “inactive”.

Turning to `CCCCCCCCC(=O)NCc1ccc(O)c(OC)c1`, the Potency entry is “inactive”. Turning to `Nc1c(Cl)cc([N+](=O)[O-])cc1Cl`, the Potency entry is “inactive”. Regarding `O=S(=O)(Oc1ccc(Cl)cc1)c1ccc(Cl)cc1`, the Potency result is “inactive”. The entry for `O=[N+]([O-])c1ccc(O)c([N+](=O)[O-])c1` is “inactive”; for `CCOP(=S)(OCC)O/N=C(\C#N)c1ccccc1` it is “inactive”; for `c1ccc(-c2cccc(-c3ccccc3)c2)cc1` it is “inactive”. In the case of `CCCCC(CC)COC(=O)c1ccc(C(=O)OCC(CC)CCCC)c(C(=O)OCC(CC)CCCC)c1` (stereo not given), the Potency entry is “inactive”.

As to `COP(=S)(OC)Oc1ccc([N+](=O)[O-])cc1`, the Potency result is “inactive”. As to `CCOCN(C(=O)CCl)c1c(C)cccc1CC`, the Potency result was “inactive”. As to `CC(O)CCO` (stereo not given), the Potency result is “inactive”. The entry for `S=C1NCCN1` is “inactive”; for `CCC(C)(c1ccc(O)cc1)c1ccc(O)cc1` it is “inactive”. With `COc1ccc(C=O)cc1`, the Potency result is “inactive”. Under `CC(C)Oc1cc(-n2nc(C(C)(C)C)oc2=O)c(Cl)cc1Cl` stands “inactive”.
